# C-LANA FP – KSHV C-LANA DNA binding inhibition. MBP-C-LANA/FAM-LBS DNA binding, fluorescence polarization. inhibition, % at 9 µM. 0.078% of 340,000 active;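 active = highest replicate inhibition at or above 60% at 9 µM, even if other replicates fall short; inactive = all replicates below 60% inhibition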;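 note: 0% = neutral control wells and 100% = 4 µM acridine orange control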
# eLon inh – E. coli protease La inhibition. P0A9M0. purified E. coli Lon protease, fluorescence polarization. inhibition, % at 7.94 µM. 0.42% of 360,000 active. AID 602123; in the data active = inhibition above about 13%, passing the limit was not always enough;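 note: 0% = enzyme with probe and DMSO and 100% = no enzyme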
# ZTA DNA inh – blocks Epstein-Barr virus ZTA, an EBNA-1 counter-screen. ZTA-DNA binding, fluorescence polarization. inhibition, % at 11 µM. 0.15% of 320,000 active; in the data active = inhibition above about 33%
# Target sequence (P03206 whole entry, looked up): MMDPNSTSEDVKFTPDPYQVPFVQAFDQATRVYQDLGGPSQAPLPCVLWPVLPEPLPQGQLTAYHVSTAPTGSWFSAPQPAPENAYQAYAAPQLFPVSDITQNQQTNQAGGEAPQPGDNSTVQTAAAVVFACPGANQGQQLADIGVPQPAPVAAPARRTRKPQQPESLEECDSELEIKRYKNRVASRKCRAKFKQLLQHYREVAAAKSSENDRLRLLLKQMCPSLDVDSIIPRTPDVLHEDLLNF
# Keap1-Nrf2 PPI – disrupts human Keap1 binding to Nrf2 peptide; Keap1 Kelch-Nrf2 peptide fluorescence polarization, 1536-well; inhibition, % at 9.4 µM; 0.15% of 340,000 active; AID 504523; in the data active = inhibition above about 12%;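 note: human Keap1 Kelch domain with fluorescein labeled Nrf2 9mer peptide probe; 0% = neutral control wells and 100% = peptide positive control; higher means more block of Keap1 binding to Nrf2 peptide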
# EBNA-1 inh – blocks EBNA-1 binding to DNA. EBNA-1 DNA binding, fluorescence polarization. inhibition, % at 14.8 µM. 0.34% of 300,000 active. AID 1950; in the data active = inhibition above about 28%
# eLon confirm – E. coli Lon inhibition confirmation | shares compounds with eLon inh | purified E. coli Lon, fluorescence polarization | inhibition, % at 7.94 µM | 31% of 1,400 active | AID 602230; in the data active = inhibition above about 16%;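 note: 0% = enzyme with probe and DMSO and 100% = no enzyme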
# Starred values were filed as active, the others as inactive; · = no result given; + = active, no number. Most compounds without a hit are left out; they make up all but 0.85% or so of the library.
SMILES,C-LANA FP,eLon inh,ZTA DNA inh,Keap1-Nrf2 PPI,EBNA-1 inh,eLon confirm
Cc1cccc(NC(=O)NCc2ccc3c(c2)cc(C)n3C)c1,-1.5,30.0*,8.3,3.7,-1.8,13.3
Cc1ccc(S(=O)(=O)Nc2c3ccccc3nc(=O)n2-c2ccccc2)cc1,-0.5,4.1,-7.7,1.1,-6.4,·
CCCN(CC(=O)Nc1cc(C)on1)CC(=O)Nc1ccccc1C,-0.5,60.3*,0.5,1.2,·,0.4
O=C(NCC1CCCN1S(=O)(=O)c1cccs1)C(=O)Nc1ccccc1Cl (centres undefined),0.5,21.7*,13.8,-7.6,2.5,-15.0
Cc1ccc(S(=O)(=O)NNC(=S)Nc2ccccc2)cc1,0.7,21.5*,4.7,-5.6,-2.5,-5.8
Cn1c(=O)c2c(-c3ccccc3)n(-c3cccc(O)c3)cc2n(C)c1=O,·,18.2*,·,·,·,6.1
COc1ccc(NC(=O)Nc2ccc([N+](=O)[O-])cc2)cn1,2.9,19.5*,9.6,4.9,13.6,1.5
CC1(C)Cc2c(cnn2-c2cccc(F)c2)C(NC(=O)c2ccc(=O)[nH]n2)C1 (centres undefined),-0.4,-18.6,-3.0,5.1,-13.6,·
Cn1c(-c2ccc(F)cc2)cnc1SCC(=O)N1CCCc2ccccc21,0.0,19.3*,1.1,-6.1,1.3,2.4
CNc1cccc2c1C(=O)c1ccccc1C2=O,1.4,50.0*,-11.6,-0.8,-7.8,41.0*
Cc1ccc(-c2ccc3c(c2)O[C@H](CN(C)C(=O)Nc2ccc(C(F)(F)F)cc2)[C@H](C)CN([C@H](C)CO)S3(=O)=O)cc1,·,-5.9,·,·,·,·
CC1(C(=O)N2CCN(C(=O)c3ccco3)CC2)CC1(Br)Br (centres undefined),0.2,-5.0,-1.2,-1.1,5.4,·
COc1cccc(NC(=O)C(C)SCc2ccccc2)c1 (centres undefined),-0.6,-3.9,1.9,-2.4,2.9,·
CCCc1cc(=O)oc2c3c(cc(OCC(=O)N4CCC(C(=O)O)CC4)c12)OC(C)(C)CC3,·,12.1,·,·,·,·
CCCn1c(C)cc(/C=C(\C#N)C(=O)OCC(=O)Nc2cccc(S(N)(=O)=O)c2)c1C,1.7,-11.1,16.1,5.1,·,·
CC(C)C[C@@H](CN1CCC[C@H]1CN1C(=O)C(=O)NC[C@@H]1Cc1ccccc1)N1C[C@H](Cc2ccccc2)N(CC2CCCCCC2)C(=O)C1=O,·,-11.1,·,·,·,·
O=C(CSCC(=O)OCn1nnc2ccccc2c1=O)Nc1ccc(Cl)cc1,0.6,17.1*,8.8,-5.7,-3.6,8.9
COc1ccc(S(=O)(=O)N2CCN(C(=O)CNC(=O)c3ccc4c(c3)OCO4)CC2)cc1,0.3,53.1*,4.5,1.2,0.5,-6.6
C[C@@]12CCC3[C@@](CCC4[C@@]3(C)CCC[C@@]4(C)C(=O)N3CCCCC3)(CC1=O)C2 (some centres undefined),1.9,27.6*,2.0,1.0,·,6.6
Clc1cccc(-c2nc3ccc(Cl)cn3c2Cc2ccccc2)c1,·,-21.4,·,·,·,·
CC1(C)CC(=O)C=C(c2cccc(OC(=O)c3ccc(Br)cc3)c2)C1=O,·,3.3,·,·,·,·
COCCn1c(SCC(=O)Nc2cc(C)on2)nc2ccccc2c1=O,-0.6,0.5,12.8,-4.8,·,·
O=C1C(NS(=O)(=O)c2cccs2)=C(N2CCN(c3cccc(C(F)(F)F)c3)CC2)C(=O)c2ccccc21,-0.1,21.9*,0.4,-0.7,-2.1,-0.5
COc1ccc(OC)c(CN2CCN(c3ccccc3OC)CC2)c1,1.0,16.8*,12.5,-4.0,4.0,3.6
CNC(=O)CSc1nc2cccnc2n1C1CCCCC1,-2.3,-3.6,8.8,-2.0,0.9,·
SMILES,C-LANA FP,eLon inh,ZTA DNA inh,Keap1-Nrf2 PPI,EBNA-1 inh,eLon confirm
O=[N+]([O-])c1ccc(/C=N/N2CCCCC2)cc1,-0.6,-5.1,-1.6,-1.1,-9.0,·
COc1cccc(OCC(O)CN2CCN(c3ccc(F)cc3)CC2)c1 (centres undefined),0.3,19.6*,-12.5,-4.3,-6.1,-14.3
Cn1c(=O)c2c(nc(NCc3ccccc3)n2C)n(C)c1=O,0.8,1.4,21.9,-4.7,10.8,·
Cn1c2c(c(=O)n(C)c1=O)CN(Cc1ccccc1)CN2,·,-1.1,·,·,·,·
CC1(C(=O)NCC2CC2)Cc2c(-c3ccccc3)ccnc2O1 (centres undefined),·,-15.5,·,·,·,·
CCN(CC)S(=O)(=O)c1ccc2nnn(OCC(=O)Nc3cccc(C#N)c3)c2c1,-0.3,18.1*,-16.5,-1.3,8.7,-4.7
CCOC(=O)N1CCN(C(=O)CSc2nc(=O)n3ccccc3n2)CC1,-1.0,-23.1,0.0,-4.5,1.0,·
O=c1[nH]cnc2sc3c(c12)CCN(Cc1ccccc1)C3,0.7,25.0*,-8.6,-0.5,-3.1,10.7
CCOC(=O)c1ccc(NC(=O)CSc2nnc(C)n2-c2ccccc2)cc1,-1.4,14.2*,-14.5,-5.3,-2.9,7.8

# From PubChem BioAssay
